# Results filed as inconclusive are left out. The source made the active and inactive calls. Calls follow the shape of the full dose curve.
# Assay: qHTS assay to identify small molecule agonists or antagonists of the thyroid stimulating hormone receptor (TSHR) signaling pathway - wild type cell line counter screen (AID 1259384)
# Conditions: HEK293 wild type, cAMP HTRF counter-screen, stronger effect = higher value; series mostly up to 92.4 µM; cAMP activity change: at the top concentration
# Excerpt: U.S. Tox21 Program National Center for Advancing Translational Sciences [NCATS] NIH Chemical Genomics Center [NCGC] U.S. Environmental Protection Agency [EPA] National Institutes of Environmental Health Sciences [NIEHS] National Toxicology Program [NTP] U.S. Food and Drug Administration [FDA] Tox21 Assay Overview: TSHR is the receptor for thyrotropin (thyroid stimulating hormone or TSH), a member of the glycoprotein hormone family. TSH is released by the anterior pituitary gland and is the main regulator of thyroid gland growth and development. Upon binding circulating thyrotropin, a G-protein signal cascade activates adenylyl cyclase and […] cAMP concentration is increased. cAMP is a key second messenger involved extensively in cellular signal transduction pathways associated with the majority of G-protein coupled receptors (GPCRs). The activation of these GPCRs by neurotransmitters, lipids, nucleotides, peptides and hormones results in the activation or the inhibition of plasma membrane-bound adenylate cyclase through heterotrimeric G-proteins. A cell-based TSHR-Hek293 assay can be used to identify TSHR agonists. To eliminate the false positive compounds identified from screening a cell-based TSHR-Hek293 cell line, cAMP assay in a wild type Hek293 cells was used as a counter screening.
# Tox21 Assay Protocol Summary: Hek293 cells (wild type) were dispensed at 800 cells/4 uL/well in 1536-well white plates using a Multidrop dispenser. After the assay plates were incubated at a 37 C/5% CO2 incubator for 18 hrs, 23 nL of compounds dissolved in DMSO, positive controls or DMSO only was transferred to the assay plate by a pin tool, followed by 1 ul medium containing Ro20-1724. After 30 min of incubation at room temperature, 2.5 ul/well of cAMP-d2 and 2.5 ul/well of anti-cAMP-cryptate were added respectively into the assay plates using a Flying Reagent Dispenser. The plates were incubated at room temperature for 1 hr. The fluorescence intensity in the plates was measured using an Envision plate reader. Each test compound was measured at 15 concentrations and in triplicates.
# % is scaled to controls: 0 for no effect and ±100 for the full control effect.
Compound,outcome,cAMP activity change
Cl/C=C/Cl,inactive,–
Cl[C@H]1OCCO[C@@H]1Cl,inactive,–
N#Cc1cccc(C#N)c1,inactive,–
C=CC(=O)OCC(CC)CCCC (stereo not given),inactive,–
COC(C)(C)CCCC(C)C/C=C/C(C)=C/C(=O)OC(C)C (stereo not given),inactive,–
C=CC(=O)OCCCCCC(C)C,inactive,–
[N-]=[N+]=CC(=O)OC[C@H](N)C(=O)O,inactive,–
Cc1cc(O)ccc1Cl,inactive,–
CN(C)NC(=O)CCC(=O)O,inactive,–
Sc1ccccc1,inactive,–
C/C=C/c1ccc2c(c1)OCO2,inactive,–
CN(C)C(=O)Nc1cccc(C(F)(F)F)c1,inactive,–
Cc1ccc(O)c(C)c1,inactive,–
CNC(=O)O/N=C(\SC)C(=O)N(C)C,inactive,–
C[C@H]1C(=O)O[C@@H]2CCN3CC=C(COC(=O)[C@](C)(O)[C@]1(C)O)[C@H]23,inactive,–
CCOc1ccc(N)cc1,inactive,–
CC[N+](=O)[O-],inactive,–
O=P1(NCCCl)OCCCN1CCCl (stereo not given),inactive,–
CC(=O)C1CCOC1=O (stereo not given),inactive,–
CCNc1nc(Cl)nc(NC(C)C)n1,inactive,–

Compound,outcome,cAMP activity change
C[C@]12CC[C@H](O)CC1=CC[C@@H]1[C@@H]2CC[C@]2(C)C(=O)CC[C@@H]12,inactive,–
Cc1ccccc1N,inactive,–
Oc1c(Br)cc(Br)cc1Br,inactive,–
ClCCOCCCl,inactive,–
Clc1cnc(Oc2ccc(Oc3ncc(Cl)cc3Cl)cc2)c(Cl)c1,–,1.44% [at 42.5 µM] (inactive)
Nc1nc(N)nc(NC2CC2)n1,inactive,–
N#Cc1ccccn1,inactive,–
O=[N+]([O-])c1ccc(Cl)c(Cl)c1,inactive,–
Nc1ncc([N+](=O)[O-])s1,inactive,–
CNC(=O)O/N=C/C(C)(C)SC,inactive,–
Cc1cccc(C)c1N,inactive,–
CCOP(=S)(OCC)Oc1cc(C)nc(C(C)C)n1,inactive,–
c1ccc2c(c1)CCCC2,inactive,–
CC(C)CCCCCCOC(=O)c1ccccc1C(=O)OCCCCCCC(C)C,inactive,–
Nc1ccc([As](=O)(O)O)cc1,inactive,–
O=[N+]([O-])c1ccc(Cl)cc1,inactive,–
COP(=S)(OC)SCN1C(=O)c2ccccc2C1=O,inactive,–
CC(C)c1cccc(C(C)C)c1O,inactive,–
CC(C)(C)C(=O)CCl,inactive,–
CCOP(=S)(OCC)Oc1ccc([N+](=O)[O-])cc1,inactive,–
